Data reported in PubChem BioAssay AID778 (Sanford-Burnham Center for Chemical Genomics, 2007).
Screen size: about 96,000 compounds; about 20,000 (21%) were called active.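 Rule for the calls: active = CYP2C19 inhibition above a set limit at 5 µM in the primary screen (cut at about 50% in these data); inactive = the rest.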 Only a sample is shown.

These molecules were tested against Cytochrome P450 2C19 (Homo sapiens) (UniProt P33261) (assay: blockers of cytochrome P450 2C19 activity – biochemical, luminescence, ADME assay, primary screen (AID 778;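 note: plate controls were negative control wells for no effect and 2.5 mM tranylcypromine positive control for full effect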)). Conditions: CYP2C19 Supersomes, luciferin-H EGE luminescence, 30 min; at 5 µM; active compounds read high.
Sequence of Cytochrome P450 2C19 (Homo sapiens) (P33261 whole entry, looked up): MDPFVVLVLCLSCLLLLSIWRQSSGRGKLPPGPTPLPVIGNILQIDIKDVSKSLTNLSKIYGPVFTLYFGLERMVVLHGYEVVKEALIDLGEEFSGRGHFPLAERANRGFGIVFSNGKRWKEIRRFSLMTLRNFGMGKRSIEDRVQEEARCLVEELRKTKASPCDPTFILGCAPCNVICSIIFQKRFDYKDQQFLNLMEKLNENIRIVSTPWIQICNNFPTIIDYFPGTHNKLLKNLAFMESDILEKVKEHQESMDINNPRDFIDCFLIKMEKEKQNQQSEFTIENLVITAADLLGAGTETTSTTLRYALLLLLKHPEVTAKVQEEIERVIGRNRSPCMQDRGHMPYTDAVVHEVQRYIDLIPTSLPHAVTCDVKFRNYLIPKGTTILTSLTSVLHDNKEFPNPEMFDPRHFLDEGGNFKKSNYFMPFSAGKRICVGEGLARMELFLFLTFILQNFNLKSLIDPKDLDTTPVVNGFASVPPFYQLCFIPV

inhibition, active:
Cn1ccs/c1=N\S(=O)(=O)c1ccc(C(C)(C)C)cc1 65%
Cc1c(C=O)c2ccccn2c1C(=O)c1ccncc1 85.8%
O=C(CNS(=O)(=O)c1cccc(C(F)(F)F)c1)Nc1ccccc1F 74.7%
Cc1onc(-c2ccccc2Cl)c1C(=O)NCCn1ccc2ccccc21 83.5%
CCOc1cc(S(=O)(=O)NCc2ccc3c(c2)OCO3)ccc1F 91.8%
CCOC(=O)CSc1nc2sc3c(c2c(=O)[nH]1)CC(C)(C)OC3 67.6%
CCc1ccc(CNC(=O)C2CCCN(c3nc4ccccc4o3)C2)cc1 (stereo not given) 65.8%
C=CCn1c(SCc2c(C(=O)OC)sc(N)c2C(=O)OC)nnc1-c1ccc(Cl)cc1 57.1%
Cc1ccc(C(=O)/C=C/c2c(C)nn(-c3ccccc3)c2Cl)cc1 76.2%
Cc1ccccc1-n1nnc2c(=O)oc3ccccc3c21 66.5%
COc1ccc(-c2cc(C3CCN(c4ncccc4[N+](=O)[O-])CC3)[nH]n2)cc1 84.8%
CCOC(=O)c1cc(C)sc1NC(=O)C1CCC1 54.6%
O=c1[nH][nH]c(C(F)(F)F)c1C=NCc1ccccc1Cl 93.3%
Cc1ccc(-c2noc(CSc3nnnn3-c3ccccc3)n2)cc1 73.4%
CCOc1ccccc1Oc1cn[nH]c1-c1ccc(OC)cc1O 100%
CC(Sc1nc2ccccc2c(=O)n1Cc1ccco1)C(=O)c1ccccc1 (stereo not given) 74.1%
CCn1c(SCC(=O)Nc2ccc3c(c2)OCCO3)nc2c(c1=O)SC(C)C2 (stereo not given) 61.9%
COc1ccc(N2CCN(C(c3cc4ccc(C)cc4[nH]c3=O)c3nnnn3C3CCCC3)CC2)cc1 (stereo not given) 54.4%
COc1ccc(-n2c(C)cc(C(=O)CSc3nnc(-c4cccs4)o3)c2C)cc1 83.2%

inhibition, inactive:
NC(=O)c1ccsc1NC(=O)c1ccco1 38.9%
C=CCn1c(CSc2nc3ccccc3s2)nnc1SCC(=O)NCc1ccco1 24.8%
COc1ccc(Cl)cc1C(=O)Nc1ccc(N(C)C(C)=O)cc1 25.6%
COCCNC(=O)COc1ccccc1C 2%
CC(C)CCOc1ccc(C(=O)C[N+]2(C)CCOCC2)cc1 12%
COc1cc(OC)c(C(=O)Nc2ccc(N(C)C)cc2)cc1OC -11%
CCCNC(=S)NC1CC2CCCC(C1)N2CC(C)C (stereo not given) 6.3%
COc1ccc(N2C(=O)CCC(C(=O)N(C)C3CCCCC3)C2c2ccc(OC)c(OC)c2)cc1 (stereo not given) 20.3%
CCOc1ccccc1C1C(C(=O)OC)=CN(C)C=C1C(=O)OC 33.6%
CCOC(=O)c1c(N)c(C#N)nn1-c1ccccc1C(=O)OC 25.3%
NC(=O)c1ncc(C(F)(F)F)cc1Oc1ccc(F)cc1 31.9%
CC1(C)CC(=O)C(C=NCc2cccnc2)=C(O)C1 14.2%
CCOC(=O)c1[nH]cnc1C(=O)NC1CCCCC1 18.3%
COc1ccc(NS(=O)(=O)c2ccc(NC(=O)C(C)(C(F)(F)F)C(F)(F)F)cc2)nn1 -7.1%
CCC(CC)c1nnc(NS(=O)(=O)Cc2ccccc2)s1 -10.5%
O=C(NC1CCCCC1)c1ccc2c(=O)n(CC3CCCO3)c(=O)[nH]c2c1 (stereo not given) 0.4%
COc1ccc(NC(=O)c2c(C)oc3c2CCCC3)cc1 24.5%
CCOc1ccc(NC(=O)CCS(=O)(=O)c2ccc3c(c2)CCCN3C(=O)CC)cc1 3.3%
CCn1c(COc2cccc(OC)c2)nnc1SCC(=O)N1CCOCC1 9.6%
Cc1cc(=O)[nH]c(SCc2cc(Cl)ccc2OC(F)F)n1 29%
C=CCn1c(SCc2c(C)noc2C)nc2sc3c(c2c1=O)CCC(C)C3 (stereo not given) 29%
CCCCC(=O)N(c1ccc(OC)cc1)C1C=CS(=O)(=O)C1 (stereo not given) 19.8%
O=C(NC1CCCCC1)c1cc([N+](=O)[O-])ccc1N1CCOCC1 -1.9%
CCCCc1nc2c(=O)[nH]c3ccccc3c2o1 -9.6%
O=C(Nc1ccccc1)OCc1cc(-c2ccc(Cl)cc2)on1 16.6%
O=C(CSc1nc(-c2ccco2)cc(C(F)(F)F)n1)NCc1cccs1 8.5%
CCOP1(=O)C=C(C(C)(C)C)OC1c1ccc(F)cc1 (stereo not given) 15.6%
CC(C)OCCCNc1nc2c(c(=O)n(Cc3ccccc3F)c(=O)n2C)n1C 42.7%
CCC1(CC)Cc2ccccc2-c2nc3ccccc3c(=O)n21 13.4%
Nc1ccccc1SCc1cc([N+](=O)[O-])cc2c1OCOC2 19.4%
CC(=O)c1sc2nc(SCC(=O)N3CCCCC3)[nH]c(=O)c2c1C 15.5%
CCCc1nc2ccccc2c(=O)n1NC(=O)c1c(O)c2ccccc2[nH]c1=O -11.7%
CC(C)C(NC(=O)c1ccc(Cl)cc1)C(=O)O (stereo not given) -19.4%
CCN(CC)CCN1C(=O)C(=O)/C(=C(/O)c2ccccc2)C1c1ccccc1F (stereo not given) -0.3%
CCCOC(=O)C1=C(C)NC2=C(C(=O)C(C(=O)OC)C(C)C2)C1c1ccc(N(C)C)cc1 (stereo not given) 3.6%
C=CCn1c(Cn2nnc3ccccc32)nnc1SCC(=O)N/N=C/c1cc(Br)cc(OC)c1O 22.7%
O=C(CSCc1ccc([N+](=O)[O-])cc1)NCCSCc1ccccc1 21.3%
Cn1c(CCN2CCCCCC2)nc2cc(NC(=O)Nc3ccccc3)ccc21 -3.4%
CCOC(=O)c1ccc(NC(=O)CSc2nnc(COc3ccccc3OC)n2C)cc1 38.9%
N#CC1=C(N)Oc2cc(O)ccc2C1C1CCCCC1 (stereo not given) 35.8%
COc1ccc(N(CCC#N)S(=O)(=O)c2ccc(Cl)cc2)cc1 49.6%
CCOc1ccc(NC(=O)CN(C)CC(=O)Nc2cccc(Cl)c2C)cc1OCC 21.6%
CCOC(=O)C1C(=O)NC(N2CCN(c3ccccc3)CC2)=NC1c1ccco1 (stereo not given) 6.9%
COc1ccc(OC)c2[nH]c(=O)c(CCNC(=O)C(C)(C)C)cc12 13.1%
CC(=NC1CCN(Cc2ccccc2)CC1)c1c(O)[nH]c(=O)[nH]c1=O -7.4%
COCCN(C(=O)c1ccco1)c1nnc(-c2ccc(OC)cc2)s1 24%
CC(C)(C)NS(=O)(=O)c1ccc(NC(=O)NC2CCCCC2)cc1 8%
Nc1nc(SCc2ccccc2Cl)n[nH]1 0.1%
COCCn1c(SCc2nc3cc(OC)c(OC)cc3c(=O)[nH]2)nnc1-c1ccncc1 -13.4%
Cc1ccccc1OC/C(O)=C(\C#N)c1nc2ccccc2[nH]1 38.3%
O=C(Oc1ccccc1)Oc1ccc2c(c1)oc(=O)c1ccccc12 -10.9%
CCc1c(C)nc(N2CCN(Cc3ccccc3)CC2)[nH]c1=O 2.4%
O=C(O)COc1nsnc1N1CCOCC1 -5.8%
CC(=O)NC1(c2cccc(F)c2)CCN(CC(=O)NC(C)C)CC1 3.9%
CCOC(=O)Cc1csc(NC(=O)CSc2nc(C)cc(=O)[nH]2)n1 12.8%
COc1ccc(OC)c(CNC(=O)C2CCCN(c3nc4ccccc4o3)C2)c1 (stereo not given) 17.2%
CC(=O)Nc1ccc(N2C(=O)CCC2=O)cc1C 9.8%
COc1cccc2c1OCC(C(=O)NCc1ccc(Cl)cc1Cl)=C2 28.2%
Cc1ccccc1-c1nnn(CC(=O)c2ccc(S(=O)(=O)N3CCCC3)cc2)n1 14.5%
Cc1ccc(S(=O)(=O)n2nc(OC(=O)C(C)(C)C)cc2N)cc1 21.6%
CC1CCCCN1S(=O)(=O)c1ccc(C(=O)Nc2nnc(-c3cccs3)o2)cc1 (stereo not given) 10.3%
Cn1c(=O)[nH]c(=O)c2c1nc(N(CCO)Cc1ccccc1)n2Cc1ccccc1Cl 9.3%
CCOC(=O)c1c(-n2cnnn2)sc(C)c1C 7.5%
C=CCn1c(CC(=O)Nc2cccc(OC)c2)nnc1SCC(=O)NC1CCCCC1 -6%
O=C1CCCc2c1nc(-c1cccc(Cl)c1)n2O -3.8%
Cc1nnc(SCCCn2c(N3CCCCC3)nc3c2c(=O)[nH]c(=O)n3C)s1 22.6%
COc1cc2c(cc1OC)C(C(=O)NCc1ccco1)C1c3ccccc3CCN1C2=O (stereo not given) 10.7%
COC(=O)NC1(C(F)(F)F)NC(=O)N(C2CCCCC2)C1=O (stereo not given) 7.3%
CC1COC2C(O1)N(S(C)(=O)=O)CCN2S(C)(=O)=O (stereo not given) -4.9%
CCCN1CCN(C(=O)Cn2ncc3ccccc32)CC1 12.6%
Cc1ccc(Oc2nc3ccccc3n3c(C)nnc23)cc1 -14.5%
COc1ccc(Oc2c(Cl)cnn(-c3ccccc3)c2=O)cc1 29.7%
COC(=O)c1cc(NC(=O)CC2C(=O)NCCN2C(=O)c2ccc(F)cc2)cc(C(=O)OC)c1 (stereo not given) 8.6%
COc1cccc(N=c2oc3c(C)ncc(CO)c3cc2C(N)=O)c1 21.1%
CCOc1ccc2[nH]c(=O)c(C(c3nnnn3CCOC)N3CCOCC3)cc2c1 (stereo not given) 11.5%
Cc1c(C(=O)N2CCOCC2)[nH]c2ccc(OCc3ccccc3)cc12 43.3%
O=C(OCC#CCSc1nnc(-c2ccncc2)o1)c1sc2ccccc2c1Cl -11.8%
Cc1ccc2c(NC(=O)C3CC3)cccc2n1 3.3%
Fc1c(F)c(C(F)(F)F)c(F)c(F)c1N1CCN(c2ccc3nnc(C(F)(F)F)n3n2)CC1 0.5%
NC(=O)CCCC1=NS(=O)(=O)c2ccccc2N1 -6.5%
Cc1cc(N/C=C\C(=O)c2ccc(Cl)c(Cl)c2)no1 40.4%
